Active and inactive are the calls of the source. The calls were made as follows: active = hit-call score of the fitted dose curve at least 0.9, where 1 is the maximum; inactive = score below 0.9.

This test can be described thus: ATG_MRE_CIS: Attagene CIS-FACTORIAL HepG2 Assay for human Metal Responsive Element (MRE) (AID 2282954). The conditions noted are these: HepG2 MRE cis-reporter transcription, Attagene multiplex; actives raise or lower the signal. The method, then:
ATG_CIS is a cell-based, multiplexed-readout assay that uses HepG2, a human liver cell line, with measurements taken at 24 hours after chemical dosing in a 24-well plate.ATG_MRE_CIS is one of 52 assay component(s) measured or calculated from the ATG_CIS assay. It is designed to make measurements of mRNA induction, a form of inducible reporter, as detected with fluorescence intensity signals by Reverse transcription polymerase chain reaction (RT-PCR) and Capillary electrophoresis technology.Data from the assay component ATG_MRE_CIS was analyzed into 1 assay endpoint. This assay endpoint, ATG_MRE_CIS, was analyzed with bidirectional fitting relative to DMSO as the negative control and baseline of activity. Using a type of inducible reporter, measures of mRNA for gain or loss-of-signal activity can be used to understand the reporter gene at the transcription factor-level as they relate to the gene MTF1. Furthermore, this assay endpoint can be referred to as a primary readout, because this assay has produced multiple assay endpoints where this one serves a reporter gene function. To generalize the intended target to other relatable targets, this assay endpoint is annotated to the dna binding intended target family, where the subfamily is zinc finger.
Human liver HepG2 cells are transiently transfected with multiple reporter transcription units (MRTUs) in 6-well plates using FuGene 6 reagent (Roche; 3 ml FuGene/1 mg DNA). The MRTU constructs are regulated by a cis-regulating element (promoter). […] A major difference between the CIS and TRANS system is that in CIS activities of endogenous TFs are measured, whereas the TRANS assay evaluates changes in activities of exogenous, chimeric NR-Gal4 proteins. […] At the end of 24 hour incubation, total RNA was isolated using TriZol reagent (Invitrogen). The isolated RNA is then reverse-transcribed using oligo(dT) primer and Mo-MLV reverse transcriptase (Invitrogen) with DNAse I (Ambion) treatment for 30 min. The one-tenth of the produced cDNA was amplified by PCR using Taq DNA polymerase (Invitrogen) and two reporter sequence-specific primers. The PCR products were fluorescently labeled by primer extension with 6-arboxyfluorescein (6-FAM) 5'-labeled reporter sequence-specific primer (2 min at 95 C, 20 s at 68 C and 10 min at 72 C) and these products were digested with 5U of HpaI (New England Biolabs) for 2h at 37 C. The fragments were purified using Qiaquick PCR columns (Qiagen), analyzed on an ABI 3130xL genetic analyzer (Applied Biosystems) with peak positions identified by using a set of X-rhodamine (ROX)-labeled MapMarker1000 molecular weight standards (BioVentures). The raw capillary electrophoresis data was processed using Attagraph software (Attagene).
As to `CC[Si](OC(C)=O)(OC(C)=O)OC(C)=O`, the compound was classed as inactive.
Same read-out and setting: the value for `CCCC(=O)c1cc(O)c(O)cc1O` was “inactive”.
Regarding `Nc1nc2ccc([N+](=O)[O-])cc2s1`, the outcome was inactive.
In general, AC50 refers to the concentration giving half of the maximal activity seen. In the case of `CCN(CC)c1ccc2c(-c3ccccc3C(=O)O)c3ccc(=[N+](CC)CC)cc-3oc2c1`, the AC50 is 156 µM (active).
For the compound `O=C1CCCCCCCCCCCCCCO1`, the compound was called inactive.
Same read-out and setting: the value for `CCCCCCCCCCC(CO)CCCCCCCC` (stereo not given) was “inactive”; that for `CC(=O)Nc1ccc(C)cc1C` was “inactive”.
With `CNC[C@H](O)c1cccc(O)c1`, the call was inactive.
Same read-out and setting: the value for `C=C(C)[C@@H]1CC[C@@H](C)C[C@@H]1O` was “inactive”; that for `CC(=O)OCCC(C)CC(C)(C)C` (stereo not given) was “inactive”.
Still for that read-out and setting: under `CC1CC(OC(=O)c2ccccc2O)CC(C)(C)C1` (stereo not given) stands “inactive”; under `CCCCOCCOCCSC#N`, “inactive”; under `O=C(Cl)c1cccc(C(=O)Cl)c1`, “inactive”.
On the same count and under the same terms, under `NC(=O)NC1NC(=O)NC1=O` (stereo not given) stands “inactive”; under `CCCCCCCCCCCCCOS(=O)(=O)O`, “inactive”.
As for `CC1(C)C(=O)N(Br)C(=O)N1Cl`, the compound was called inactive.
As for `CCCC(C)C=O` (stereo not given), the outcome was inactive.
With `NNc1nc(-c2ccc(N)cc2)cs1`, the call was inactive.
The same measure, in the same setting: under `O=C(O)Cc1cccc2ccccc12` stands “inactive”; under `Cc1ccc(Nc2ccc(O)c3c2C(=O)c2ccccc2C3=O)cc1`, “inactive”.
The same measure, in the same setting: under `O=C1O[C@@H]2[C@@H](O)[C@H](O)O[C@@H]2[C@H]1O` stands “inactive”; under `Cc1c(N(C)C)c(=O)n(-c2ccccc2)n1C`, “inactive”; under `CC1(C)OC[C@@H]2O[C@@]3(C(=O)O)OC(C)(C)O[C@H]3[C@@H]2O1`, “inactive”.
On the same count and under the same terms, the value for `CC(C)(C)c1n[nH]c(=S)n(N)c1=O` was “inactive”.
Consider `N#Cc1ccc(CC(=NNC(=O)Nc2ccc(OC(F)(F)F)cc2)c2cccc(C(F)(F)F)c2)cc1`, for which the outcome was inactive.
For the compound `CCCCC(CC)COC(=O)/C=C\C(=O)OCC(CC)CCCC` (stereo not given), the compound was called inactive.
Same read-out and setting: under `CC(c1cc2ccccc2s1)N(O)C(N)=O` (stereo not given) stands “inactive”; under `OCCCCCO`, “inactive”.
`Clc1nc(C(Cl)(Cl)Cl)c(Cl)c(Cl)c1Cl`: the AC50 was 54.4 µM (active).
Take `O=c1oc(=O)c2cc3c(=O)oc(=O)c3cc12`: the outcome was inactive.
On the same count and under the same terms, under `CCn1c2ccccc2c2cc(N)ccc21` stands “inactive”; under `COc1nc(C)nc(N)n1`, “inactive”; under `CCN(CC)CCOC(=O)c1ccc(N)cc1`, “inactive”.
Same read-out and setting: the value for `CC1=CCC(O)(C(C)C)CC1` (stereo not given) was “inactive”.
Same read-out and setting: under `CC(C)C(C)(C)C(C)(C)C(C)(C)S` stands “inactive”.
Regarding `COc1cc2ncnc(Nc3cccc(Cl)c3)c2cc1OC`, the AC50 was 20.1 µM (active).
On to `c1ccc2sc(SN(C3CCCCC3)C3CCCCC3)nc2c1`, for which the call was inactive.
The same measure, in the same setting: the value for `CC1=CCC2C(C1)C2(C)C` (stereo not given) was “inactive”.
`O=Cc1ccc(F)cc1`: the call was inactive.
Regarding `COc1c(Cl)c(Cl)c(Cl)c(Cl)c1Cl`, the compound was classed as inactive.
